An excerpt weighted towards active compounds, which were near 6.9% of everything screened.
Cy5 interf NS3h – Cy5 fluorescence interference, HCV helicase counter-screen. Cy5-dT15 DNA with NS3h; actives lie on both sides; signal over control mean, under 1 quenches. fluorescence interference ratio at 100 µM. actives 6% (n = 16,000);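 active means compound fluorescence over control fluorescence at most 0.8, a quencher, or at least a set upper limit, an enhancer; inactive means ratio between 0.8 and the set upper limit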
NS3h inh CB – blocks HCV NS3 helicase binding to DNA; NS3h Cy5-dT15 DNA binding, fluorescence polarization; inhibition, % at 100 µM; actives 1.6% (n = 16,000);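 active means inhibition above the average over every tested compound plus 3 SD, cut at about 40% in these data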
Starred values were filed as active, the others as inactive.

SMILES	Cy5 interf NS3h	NS3h inh CB
COc1ccc(NC(=O)C2CC(=O)N(c3ccc(C)cc3)C2)cc1 (stereo not given)	0.93	7
O=C(NC(c1ccccc1)c1ccccc1)c1ccc([N+](=O)[O-])cc1	0.97	9
Cc1ccc(C(=O)N/C(=C/c2cccnc2)c2nc3ccccc3[nH]2)cc1	0.8*	-8
O=C(O)CCCc1nc2ccccc2[nH]1	0.73*	1
COc1ccccc1N1CCN(/N=C\c2cc(Br)ccc2F)CC1	0.97	6
CCCc1cc(=O)n2[nH]c(-c3ccc(C)cc3)cc2n1	1.2*	30
COc1ccc(N2C(=O)c3ccccc3NC2c2cccc(F)c2)cc1 (stereo not given)	1	6
O=S(=O)(c1ccccc1C(O)(c1ccccc1)c1ccccc1)c1ccccc1C(O)(c1ccccc1)c1ccccc1	0.76*	6
Cc1nc2cc(-c3ccco3)[nH]n2c(=O)c1C	0.77*	9
COc1ccc(/C(N)=N\OC(=O)c2cccc(I)c2)cc1OC	0.94	8
C=CCN1C(=O)/C(=C\c2ccc(-c3ccc([N+](=O)[O-])cc3)o2)SC1=S	1.1	16
O=C(c1nn2c(c1Br)NC(c1ccccc1)CC2C(F)(F)F)N1CCOCC1 (stereo not given)	1	4
O=C(COc1ccc2ccc(=O)oc2c1)c1ccc(-c2ccccc2)cc1	0.95	33
O=C1NC(=S)NC(=O)C1=Cc1cccc(Cl)c1Cl	0.89	16
O=C(CCc1ccccc1)N1N=C(c2ccc(Br)cc2)CC1(O)C(F)(F)F (stereo not given)	0.94	7
CCc1ccc(NC(=O)C(=O)NCCc2ccc(F)cc2)cc1	0.69*	2
N#Cc1ccc2c(c1)nc1c3cccc4cccc(c(=O)n21)c43	0.65*	-4
N#CC1=C(N)SC(N)=C(C#N)C1c1cccc(Cl)c1	0.94	20
O=C1/C(=C/c2ccc(-c3ccc([N+](=O)[O-])cc3)o2)SC(=S)N1Cc1ccccc1	0.96	-6
C=CCOC(=O)C1=C(C)NC(C)=C(C(=O)OCC=C)C1c1ccco1	0.73*	29
COc1ccc(NC(=O)CN(c2cccc([N+](=O)[O-])c2)S(=O)(=O)c2ccccc2)c(OC)c1	0.7*	28
CCOC(=O)CC1=Nn2c(nnc2-c2ccc(Cl)cc2)SC1	0.99	-2
CC12C(=O)C(C(c3ccccc3)NC1c1ccccc1)C(c1ccccc1)NC2c1ccccc1 (stereo not given)	1.1	-1
CC(C1CC1)N(Cc1ccccc1)C(=O)c1ccc(F)cc1 (stereo not given)	0.59*	10
COc1ccc(OC)c(C2C3=C(CC(C)(C)CC3=O)OC3=C2C(=O)CC(C)(C)C3)c1	1.1	3
SMILES	Cy5 interf NS3h	NS3h inh CB
COc1ccc(C(=O)Nc2nc(-c3ccccc3)c(-c3ccccc3)s2)cc1[N+](=O)[O-]	0.99	1
CCCCOC(=O)c1ccc(NC(=O)c2cccc(Cl)c2Cl)cc1	0.69*	20
CCc1ccc(S(=O)(=O)Nc2cc(-c3c(O)ccc4ccccc34)c(O)c3ccccc23)cc1	0.78*	9
O=C(O)c1cccc(C(=O)O)c1N(c1ccccc1)c1ccccc1	1	3
CCOc1cccc2c1N(C(=O)Cc1ccccc1)C(C)(C)c1ssc(=S)c1-2	1	12
O=C(NCCOc1ccc(F)cc1)c1cccc2ccccc12	0.88	2
Cc1ccc(-c2nc3ccc(Cl)cc3o2)cc1NC(=O)c1ccccc1F	0.96	32
NC(=NC(=NS(=O)(=O)c1ccccc1)c1ccccc1)SCc1ccccc1	0.86	10
O=C1C(=O)N(c2cccnc2)C(c2ccccc2)C1=C(O)c1ccc(Cl)cc1 (stereo not given)	1	-19
COc1ccc2c(c1)C(NC(=O)C(F)(F)F)CC2=O (stereo not given)	0.62*	-2
Cc1ccccc1-c1cc2nc(C)c(Cl)c(=O)n2[nH]1	1	-1
O=C(Nc1ccc2oc(-c3cccnc3)nc2c1)c1ccncc1	1.1	2
Cc1ccc(C(=O)NC(NC(=S)Nc2ccccc2)C(Cl)(Cl)Cl)cc1 (stereo not given)	0.96	0
Cc1ccc(CNC(=O)C(=O)NCC(C)C)cc1	1	2
COCP(=O)(c1ccccc1)c1ccccc1	0.91	-9
Brc1ccc(CN2CCN(Cc3cccnc3)CC2)cc1	0.95	-7
COc1ccc(NC(=O)CSc2ncccn2)cc1	1.1	0
COc1ccc(N(CC(=O)Nc2ccc(C)cc2C)S(C)(=O)=O)c(OC)c1	0.99	4
O=C(N/N=C\c1ccc(Cl)cc1)c1ccc(O)cc1	0.93	0
CCOC(=O)c1c(NC(=O)c2sc3cc(C)ccc3c2Cl)sc(C(N)=O)c1C	0.79*	7
Cc1cccc(Nc2cc(C)c(C#N)c3nc4ccccc4n23)c1	1.1	4
O=C1NC(=O)C(=Cc2ccc(OCc3cccc4ccccc34)cc2)C(=O)N1	0.93	3
Cc1ccc(C(=O)/C=C/c2ccc(OCc3ccccc3)cc2)cc1	1.1	-3
Cc1ccc(N2C(=O)CC(N3CCC(C)CC3)C2=O)cc1 (stereo not given)	1.2*	10
Clc1cc(Cl)c2nc3[nH]c4ccc(Br)cc4c3nc2c1	1	2
SMILES	Cy5 interf NS3h	NS3h inh CB
CCCCOC(=O)COc1ccc2c3c(c(=O)oc2c1C)CCC3	1.1	11
COc1c(Cl)cc(C(=O)Nc2cccc(C(F)(F)F)c2)cc1Cl	0.53*	1
Cc1ccc(N2C(=O)CC(NCc3cccc(C(F)(F)F)c3)C2=O)cc1 (stereo not given)	1.2*	18
Cc1nc(=O)c(-c2ccccc2)c(C)n1-c1ccc(OCC(=O)O)cc1	1.1	-4
O=C1/C(=C/C=C/c2ccccc2)SC(=S)N1c1cccc(C(F)(F)F)c1	0.75*	17
CCOC(=O)c1ccc(N2NC(=O)/C(=C/c3cc(OC)c(O)c(OC)c3)C2=O)cc1	0.96	14
Cc1oc2ccc(O)cc2c1-c1ccccc1	0.9	23
CCOc1ccccc1N1C(=O)NC(=O)/C(=C/C=C/c2ccco2)C1=O	1.2	43*
CCOC(=O)c1ccc(N2NC(=O)/C(=C/c3ccc(O)c(OCC)c3)C2=O)cc1	0.73*	2
CC(C)(C)CC(C)(C)N=C1NS(=O)(=O)c2cc([N+](=O)[O-])ccc21	0.61*	3
O=C(O)c1cnn2c1NC(c1ccc(F)cc1)CC2C(F)(F)F (stereo not given)	0.95	-4
COc1ccc(N=C(NOC(C)=O)c2ccc(Cl)cc2)c(OC)c1	0.73*	10
CC1CCN(Cn2[nH]c(=O)ccc2=O)CC1	1.1	-15
C=CCOc1ccc(/C=C/C(=O)c2cccc(Br)c2)cc1	1.1	6
CCCCCCN1C(=O)C(O)=C(C(C)=O)C1c1ccc(C(C)C)cc1 (stereo not given)	0.98	0
CCOc1ccc(S(=O)(=O)N(CC(=O)Nc2ccccc2Br)c2ccc(C)cc2)cc1	1.1	-3
COc1ccc(C(=O)c2ccccc2)c(OC)c1	0.91	-6
COc1ccc2oc(C)c(C(C)=O)c2c1	0.74*	16
Cc1cc(C)cc(N2C(=O)NC(=O)/C(=C\c3ccc(Cl)cc3)C2=O)c1	1.1	14

Screens: PubChem, Milwaukee Institute for Drug Discovery
